Activity calls are given as the source filed them.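 Rule for the calls: active = cell event count below 40, meaning activity score above 60 where score is 100 minus count; inactive = the rest.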
Experiment: cytotoxicity in LNCaP prostate cells – cell-based, cell event count, single point, cytotoxicity control for prostate differentiation activator project, confirmation (AID 1076);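 note: counts scatter-gated live cells after medium removal discards detached dead cells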
Details: LNCaP cell loss, flow cytometry event count, 4 d, stronger effect = lower value

SMILES	cell event count (at 100 µM)	cell event count (event count, at 10 µM)
COC(=O)c1[nH]c2c(c1C)C(=O)CCC2	387 (inactive)	252
CCS(=O)(=O)N1CCC(C(=O)NCCCN2CCN(c3ccccc3F)CC2)CC1	135 (inactive)	70.5
CCN1CCN(c2ncc(C(=O)Nc3cc(Cl)c(OC)cc3OC)c3ccccc23)CC1	41 (inactive)	301
O=c1c2ccccc2nnn1CSc1nnc2sc3ccccc3n12	141 (inactive)	143
CC(C)(O)c1cn(-c2nonc2N)nn1	249 (inactive)	106
O=C(Nc1c(C(=O)N2CCOCC2)cnn1-c1ccccc1)c1ccco1	201 (inactive)	124
Cc1ccc(C)c(N2CCN(C(=O)CCNC(=O)Cn3ccc4ccccc4c3=O)CC2)c1	76 (inactive)	148
Cn1c(C(=O)NCCN2CCN(c3ccccc3F)CC2)cc2c(=O)n(C)c3ccccc3c21	2 (inactive)	194
O=C(NCCCN1CCN(c2cccc(Cl)c2)CC1)c1ccc(N2CCCC2=O)cc1	52 (inactive)	171
O=C(NCCCN1CCN(c2cccc(Cl)c2)CC1)c1cccc(N2CCCC2=O)c1	222 (inactive)	176
CCc1ncc(C(O)c2cccc(OC)c2OC)n1C (stereo unspecified)	285 (inactive)	172
CCn1c(=O)cc(OCC(=O)O)c2ccccc21	22 (inactive)	99.5
CCOC(=O)N1CCC(=C2c3ccc(Cl)cc3CCc3cccnc32)CC1	7 (inactive)	192
COc1ccc(CCNC(=O)C2CCN(Cc3nc(-c4ccccc4C)oc3C)CC2)cc1OC	1 (inactive)	188
CCOC(=O)c1[nH]c(C)c(C(=O)N2CCc3ccccc32)c1C	13 (active)	67
Cc1oc(-c2ccccc2F)nc1CN1CCC(C(=O)NC2CCCCCCC2)CC1	6 (inactive)	90
O=C(NCC1CCCO1)C1CC(c2ccc(Cl)c(Cl)c2)=NO1 (stereo unspecified)	85 (inactive)	79
O=C(Cn1cnc2ccccc2c1=O)NCCC(=O)N1CCN(c2ccccc2)CC1	158 (inactive)	190
CCCNC(=O)C1CN(S(=O)(=O)c2ccccc2)CCN1S(=O)(=O)c1ccccc1 (stereo unspecified)	120 (inactive)	67

SMILES	cell event count (at 100 µM)	cell event count (event count, at 10 µM)
O=C(NCCCN1CCN(c2cccc(Cl)c2)CC1)c1nc(-c2ccncc2)no1	166 (inactive)	462
CCOC(=O)N1CCN(C(=O)CCc2c(C)nc3c(c(C)nn3-c3ccc(C)c(C)c3)c2C)CC1	5 (inactive)	222
Cc1cccc(-c2nc(CN3CCCC(C(=O)NC4CCCCC4)C3)c(C)o2)c1 (stereo unspecified)	28 (inactive)	170
O=C(NCCCN1CCN(c2ccccc2F)CC1)C1CCN(S(=O)(=O)N2CCOCC2)CC1	156 (inactive)	108
CC(C)(C)C1CCc2onc(C(=O)Nc3cnn(Cc4ccc(F)cc4)c3)c2C1 (stereo unspecified)	66 (inactive)	242
O=C(NCc1ccc(Cl)cc1)c1noc2c1CCCC2	311 (inactive)	380
CCOC(=O)c1sc2ncnc(N3CCN(c4ccc(OC)cc4)CC3)c2c1C	16 (inactive)	76.5
Cc1ccc(S(=O)(=O)NCCCCC(NC(=O)OC(C)(C)C)C(=O)O)cc1 (stereo unspecified) (tested in a mixture with another compound)	203 (inactive)	138
CCCCC(=O)NCCc1ccc(S(N)(=O)=O)cc1	238 (inactive)	92.5
COc1ccc2cc3c(N)nn(C(=O)Cc4ccccc4OC)c3nc2c1	20 (inactive)	287
COc1ccc(-c2cc(C(=O)NCc3ccc(Cl)cc3)no2)cc1OC	172 (inactive)	255
Nc1ccc(-c2nc3c(Cl)c(N)ccc3[nH]2)cc1	183 (inactive)	206
CC(C)(C)OC(=O)N1CCC(C(=O)N2CCCCCC2)CC1	223 (inactive)	123
COC(=O)c1cc(-c2ccccc2)sc1NC(=O)c1cc(C)on1	10 (active)	42.5
CCc1ccc(-c2nc(CN3CCC(C(=O)NCCN(CC)c4ccccc4)CC3)c(C)o2)cc1	6 (inactive)	150
Cc1cc(N2CCN(C)CC2)nc2ccc(NC(=O)c3ccc(Br)o3)cc12	4 (inactive)	96.5
O=C(NC1CCCC1)C1CCN(S(=O)(=O)c2cccc3cccnc23)CC1	371 (inactive)	182
CCn1c(=S)ccc2ccc(OC)cc21	139 (inactive)	118
O=c1cc(N2CCN(c3ccc(F)cc3)CC2)[nH]c(=O)n1C1CCCCC1	173 (inactive)	318
